Assay results taken from the supplement of paper PMC6897291.

Tested on: RIVA
Assay: growth inhibition by drug plus 177Lu-lilotomab satetraxetan (1 - RLU/untreated control) (fraction); higher = stronger inhibition
Settings: 177Lu-lilotomab satetraxetan 0.5 ug/ml
Experimental: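 RIVA (RI-1) ABC-DLBCL cells were pretreated or not for 18 h with 0.5 ug/ml 177Lu-lilotomab satetraxetan (600 MBq/mg), washed and seeded (3000 cells/well) on 384-well plates pre-printed with the Selleck Cambridge Cancer Compound library. Viability was read by RealTime-Glo luminescence on days 3-6 after seeding. Effect = 1 - RLU/mean RLU of the 48 untreated no-drug control wells per plate; Bliss score = (M-E)/(1-Fa).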

SMILES | growth inhibition by drug plus 177Lu-lilotomab satetraxetan (10 nM, time (day): 3) | growth inhibition by drug plus 177Lu-lilotomab satetraxetan (10 nM, time (day): 4) | growth inhibition by drug plus 177Lu-lilotomab satetraxetan (10 nM, time (day): 5) | growth inhibition by drug plus 177Lu-lilotomab satetraxetan (10 nM, time (day): 6) | growth inhibition by drug plus 177Lu-lilotomab satetraxetan (100 nM, time (day): 3) | growth inhibition by drug plus 177Lu-lilotomab satetraxetan (100 nM, time (day): 4) | growth inhibition by drug plus 177Lu-lilotomab satetraxetan (100 nM, time (day): 5) | growth inhibition by drug plus 177Lu-lilotomab satetraxetan (100 nM, time (day): 6)
COc1ccc(CCN2CCN(CCCc3ccccc3)CC2)cc1OC | 0.23 | 0.322 | 0.343 | 0.385 | 0.0167 | 0.137 | 0.119 | 0.162
CCc1cc(Nc2nccc(-c3c(-c4ccc(OC)c(C(=O)Nc5c(F)cccc5F)c4)nc4ccccn34)n2)c(OC)cc1N1CCC(N2CCN(S(C)(=O)=O)CC2)CC1 | 0.374 | 0.514 | 0.532 | 0.545 | 0.381 | 0.455 | 0.481 | 0.461
O=C(Cc1ccc(-c2ccc(OCCN3CCOCC3)cc2)cn1)NCc1ccccc1 | 0.466 | 0.544 | 0.565 | 0.575 | 0.833 | 0.839 | 0.863 | 0.881
COc1cc(Nc2ncc(F)c(Nc3ccc4c(n3)NC(=O)C(C)(C)O4)n2)cc(OC)c1OC [R406(free base)] | 0.577 | 0.592 | 0.602 | 0.605 | 0.471 | 0.564 | 0.581 | 0.575
CCC(CC)CC1(C(=O)Nc2ccccc2SC(=O)C(C)C)CCCCC1 | 0.496 | 0.541 | 0.564 | 0.567 | 0.369 | 0.456 | 0.462 | 0.476
